# Results reported in PubChem BioAssay AID1259415 (National Center for Advancing Translational Sciences (NCATS), 2018).
# “And” between values parts separate entries of the source, which are not always exact repeats. Identical values can stand only once. Out of some 410,000 compounds screened, about 18,000 (4.4%) were called active. Another 7% or so got no clear call; they are omitted. The sample holds actives, similar compounds and a random draw of the others, so the mix is not that of the screen. Unmarked numbers belong to inactive results. Rule as the data show it: active = activity change below about -60%; inconclusive = no clear call, values can overlap the other calls; inactive = above about -39%.
# Test: qHTS Assay for inhibitors of the human cytomegalovirus (HCMV)
# Details: HFF cells, HCMV-luciferase reporter, 72 h; at 57.5 µM; hits give low values
# How it was run: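 Two-dose cell screen: HFF monolayers treated with compounds and infected with luciferase-expressing HCMV at 1 PFU/cell, 72 h at 37C, then lysed for luciferase measurement.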
# % is scaled to controls: 0 for no effect and ±100 for the full control effect.
row,SMILES,"activity change, negative = inhibition"
1,COCCCNC(=O)/C(C#N)=C/c1c(N2CCCCCC2)nc2ccccn2c1=O,-37.9%
2,O=C(NC(c1ccc(Cl)cc1)c1cnccn1)C1CCN(Cc2ccc(Cl)cc2)CC1 (stereo not given),18.3%
3,CCc1nc2cccnc2n1-c1ccc(CC(=O)Nc2c(C)cccc2C)cc1,0%
4,CCC(=O)N1CCc2cc(Br)cc(S(=O)(=O)CCC(=O)NCCc3ccc(OC)c(OC)c3)c21,7.78%
5,CC1=C(C(=O)OC(C)(C)C)C(c2ccc(Br)cc2)NC(=O)N1CCCC(=O)O (stereo not given),-18.5%
6,Cc1ccccc1Nc1nn2c(=O)c3ccc(C(=O)NCCc4ccc(Cl)cc4)cc3nc2s1,-8.87%
7,COc1ccc(CNC(=O)C2=Cc3cccc(OC)c3OC2)cc1OC,-2.4%
8,Cc1ccccc1-c1nc(NC(C)C)nc2cc(-c3ccccc3)sc12,-8.38%
9,O=C(Cc1ccc(F)cc1)N1CCN=C1SCc1cccc([N+](=O)[O-])c1,35.3%
10,Cc1ccc(S(=O)(=O)N2C[C@H]3n4c(=O)ccc(=O)n4C[C@H](OC(=O)NC4CCCC4)[C@@]3(O)C2)cc1,-24.9%
11,Cc1cccc(N2CCN(C(=O)c3cnc(N4CCCC4)nc3C)CC2)c1C,-23.5%
12,CSc1ccccc1NC(=O)CN(C)CC(=O)Nc1ccc(Cl)cc1[N+](=O)[O-],-26.6%
13,CCOC(=O)C1CCCN(C(=O)c2ccc(-n3ccc4ccccc43)s2)C1 (stereo not given),7.94%
14,Cc1ccc(S(=O)(=O)n2nc(C)c(S(=O)(=O)N3CCCCCC3)c2C)cc1,1.89%
15,CC(c1ccccc1)n1c(NCCCn2ccnc2)nc2c1c(=O)[nH]c(=O)n2C (stereo not given),97.4%
16,COc1ccc(C(=O)Nc2ccc3nc(N4CCCCC4)cc(C)c3c2)cc1OC,-31.4% and -29.2%
17,CN(C)CCCn1c(-c2ccc(Cl)cc2)csc1=Nc1ccccc1,-19.8%
18,O=C(Nc1ccc2c(c1)OCCO2)c1ccc(Cl)c(S(=O)(=O)N2CCCCC2)c1,-72.6% (active)
19,CCC(=O)N1CCc2cc(S(=O)(=O)NC(Cc3ccccc3)C(=O)NCc3ccc(C)cc3)ccc21 (stereo not given),5.04%
20,Oc1cccc2cc(-c3ccncc3)cnc12,-101% (active)
21,C=CCSc1nc(N)cc(=O)[nH]1,-24.3%
22,Cc1ccc([C@H]2C[C@H](O)[C@@H](n3cc(COC(=O)c4ccccc4)nn3)CN2CC2CCCCC2)cc1,-100% (active)
23,O=C(Cn1c(=O)nc(-c2ccccc2)c2cc(Cl)ccc21)NCc1ccc(Cl)cc1,4.55%

row,SMILES,"activity change, negative = inhibition"
1,COc1ccc(-c2nnc(SC(=O)N3c4ccccc4Sc4ccccc43)o2)cc1,10.6%
2,CCOC(=O)C1CCCN(C(=O)c2ccc(C)c(F)c2)CC1 (stereo not given),-2.4%
3,COc1ccc(CCCNC(=O)C2Cc3c(-c4cccc(C(N)=O)c4)ccnc3O2)cc1 (stereo not given),-20.5%
4,O=C(NCc1ccncc1)c1ccc(NS(=O)(=O)c2cccc([N+](=O)[O-])c2)cc1,-29%
5,COc1ccc(C2(Nc3cccc(F)c3)C(=O)c3ccccc3C2=O)cc1,3.54%
6,O=C(NCc1ccccc1)C1=C[C@@H](C2CCCCC2)C[C@@H](OCc2ccc(CO)cc2)O1,-86.3% (active)
7,CCN1CCN(c2ncnc3c2cnn3-c2ccc(C)c(C)c2)CC1,-1.25%
8,Fc1ccccc1N=C1Nc2cccc3cccc1c23,-68.6% (active)
9,CCCN(CCC)S(=O)(=O)c1ccc(C(=O)Nc2sc3c(c2C(=O)OC)CCN(CC)C3)cc1,-35.8%
10,O=C(Nc1nccs1)c1cc(S(=O)(=O)N2CCOCC2)c(Cl)cc1Cl,32.2%
11,Cc1ccc2[nH]c3c(=O)n(CC(=O)NC(C)C)ncc3c2c1,5.38%
12,O=C(Nn1cc(C(=O)N2CCN(c3ccccc3F)CC2)c2ccccc2c1=O)c1cnccn1,43.2%
13,c1ccc2c(c1)OCC(c1nn3cnnc3s1)O2 (stereo not given),-4.38%
14,Cc1ccc(OCC(=O)c2cc(C)n(Cc3ccco3)c2C)c([N+](=O)[O-])n1,-78.9% (active)
15,O=c1c2ccccc2n(Cc2cccc(Cl)c2)c(=O)n1Cc1ccccc1,-14.5%
16,COc1ccc(NC(=O)NC(C)c2c(-n3cccc3)sc(C)c2C)cc1OC (stereo not given),-77.2% (active)
17,CCOC(=O)CN(C(=O)COc1nc(-c2ccccc2)cc(C)c1C#N)c1ccc(F)cc1,-37.6%
18,CCOC(=O)c1nnn(CC(=O)NC(=O)Nc2ccccc2F)c1C(=O)OCC,11.6%
19,O=C(CN1CCN(S(=O)(=O)c2ccc3ccccc3c2)CC1)NC(=O)NC1CCCCC1,-4.61%
20,Cc1cccc(NC(=O)c2ccc(COc3ccccc3[N+](=O)[O-])o2)n1,-4.62%
21,COc1cc(NC(=O)COC(=O)c2cc(S(=O)(=O)N3CCOCC3)ccc2F)cc(OC)c1,-68.7% (active)
22,CCOC(=O)c1ccc(NC(=O)CC2C(=O)N(c3cccc(OC)c3)C(=O)N2C2CCCCC2)cc1 (stereo not given),-1.63%
23,COc1ccc(NC(=O)CCN2CCN(CCO)CC2)cc1,0.59%

row,SMILES,"activity change, negative = inhibition"
1,Cc1cccc(NC(=O)Cn2c(=O)n(CCC(C)C)c(=O)c3cccnc32)c1,28.9%
2,Cc1ccc2sc(N(Cc3cccnc3)C(=O)C3COc4ccccc4O3)nc2c1C (stereo not given),0%
3,CCOc1ccc(NS(=O)(=O)c2ccc(N)cc2)nn1,-10.2%
4,COc1ccc(NC(=O)N2CCCn3nc(C)cc32)cc1OC,9.12%
5,COc1ccc(C)cc1N(C)C(=O)c1c(C)oc2ncnc(N3CCOCC3)c12,-37.3%
6,CN(Cc1ccccc1)c1ccc(-c2nc(-c3ccccc3)no2)cc1[N+](=O)[O-],22.8%
7,C=CCN1C(=O)C(Cc2ccc(OCC)cc2)SC1=Nc1ccc(C(=O)O)cc1 (stereo not given),10.9%
8,COc1ccc(NC(=O)c2ccc3nc(C(C)C)oc3c2)cc1OC,6.52%
9,C[C@@H]1C[C@@H]2O[C@H]2/C=C\C=C\C(=O)Cc2c(Cl)c(O)cc(O)c2C(=O)O1,-76.2% (active)
10,CCOc1ccc(NC(=O)C2CCN(S(=O)(=O)c3cc(-c4noc(C)n4)ccc3C)CC2)cc1,10.9%
11,O=[N+]([O-])c1ccccc1S(=O)(=O)Nc1cccc2cccnc12,-100% (active)
12,CC(C)S(=O)(=O)c1csc(NC(=O)Nc2ccc(Cl)cc2)c1Cl,-93.2% (active)
13,O=C(c1ccc(N2CCCC2=O)cc1)N1CCN(c2ccc(C(F)(F)F)cc2[N+](=O)[O-])CC1,-85.8% (active)
14,COc1ccccc1OCc1ccc(C(=O)NC(C)c2ccccc2)o1 (stereo not given),26.2%
15,O=C(c1cccnc1)N1CCN(S(=O)(=O)c2cccs2)CC1,7.09%
16,CCOc1ccc2c(=O)c(-c3ccc4c(c3)OCCCO4)c(C)oc2c1,20.1%
17,O=C(Nc1cccc(S(=O)(=O)N2CCCCC2)c1)c1ccc2c(c1)OCO2,-69% (active)
18,CCCCN1C(N)=NC[C@@H]1CC1CCCCC1,-18.4%
19,CC(C)=CCc1c(O)c(CC=C(C)C)c2occ(-c3ccc(O)cc3)c(=O)c2c1O,-100% (active)
20,CCN(CCCNC(=O)c1c(C)oc2ncn(CC(C)C)c(=O)c12)Cc1ccccc1,-5.33%
21,O=C(OCc1nc2ccccc2[nH]1)C1CCCCC1,4.12%
22,COc1ccc2c(c1)CC[C@@H]1[C@@H]2CC[C@]2(C)C(=O)CC[C@@H]12,-18.8%
23,Cc1nc(-c2ccccc2C(C)C)nc(NCc2ccc(-c3cccnc3)cc2)c1C,28%

row,SMILES,"activity change, negative = inhibition"
1,NC1=NC(=O)C(Cc2cccc(Cl)c2Cl)S1 (stereo not given),-8.43%
2,CCN1CCC(N(Cc2ccc(F)cc2)C(=O)Nc2cc(C)ccc2C)CC1,-23.7%
3,COc1cc(Cl)c(NC(=O)CC(C)S(=O)(=O)c2cc3c(cc2C)NC(=O)CO3)c(OC)c1 (stereo not given),-4.28%
4,C[C@@H]1CN([C@@H](C)CO)C(=O)c2cc(NC(=O)C3CC3)ccc2O[C@H]1CN(C)C,34.3%
5,CCN(CC)c1ccc(C2C(C(N)=O)=C(C)Nc3nc(SCc4ccccc4)nn32)cc1 (stereo not given),-90.4% (active)
6,CC1=C(C(N)=O)C(c2ccc3c(c2)OCO3)n2nc(-c3cccc(C)c3)nc2N1 (stereo not given),78%
7,O=C1C=C[C@]23OCCC[C@@]2(CCCO)CCCC3=C1,-2.29%
8,COc1ccc(S(=O)(=O)n2nc(C)c(S(=O)(=O)N3CCCCCC3)c2C)cc1,-17.6%
9,O=C(Nc1cc(C(F)(F)F)ccc1Cl)c1nc2ccccc2nc1N1CCCCC1,10.2%
10,COc1cc(OC)c(NC(=O)Cc2ccc(-n3c(C)nc4cccnc43)cc2)cc1Cl,0%
11,CC(C)NC(=O)COCc1cc(-c2ccc3c(c2)OCO3)on1,-102% (active)
12,COc1ccc(C2CC(=O)N(Cc3ccccc3C)c3c2c(C)nn3-c2nc(C)cc(C)n2)c(OC)c1 (stereo not given),-22.9%
13,CCN(CC)S(=O)(=O)c1ccc(NC(=O)c2cccnc2Cl)c(NC(=O)c2cccnc2Cl)c1,-100% (active)
14,Cc1ccc(Cc2nnc(SCC(=O)Nc3ccccc3C)[nH]c2=O)cc1,-1.67%
15,CC1CCN(S(=O)(=O)c2ccc3c(c2)N(CC(=O)NCc2ccccc2Cl)C(=O)CO3)CC1,15.7%
16,Cc1ccc(S(=O)(=O)N2CCC(C(=O)Nc3cc(C)ccc3C)CC2)cc1,10.8%
17,CCOC(=O)c1cnc(-n2nc(C)cc2C)nc1NNc1cc(C)nc(-c2ccccc2)n1,-1.83%
18,CC(=O)N1CCc2ccc(N)cc21,-18%
19,CSc1ncccc1C(=O)NCC(c1ccco1)N1CCCCC1 (stereo not given),-4.3%
20,O=C(NC1C2CC3CC(C2)CC1C3)c1ccc(N2CCNCC2)c([N+](=O)[O-])c1 (stereo not given),6.12%
21,CCOC(=O)[C@]12CCCC=C1N(Cc1ccc3c(c1)OCO3)C(=O)[C@H](CC(=O)NCc1cccs1)C2,6%
